The values that follow come from paper PMC4336329 (PLoS ONE, 2015).

Molecules are shown by their SMILES. Screen size: about 310,000 compounds; about 14,000 (4.5%) showed an effect of 50% or more. The effect is printed as a negative number. The entries come from a sample that favours strong results as a whole.
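Also: peak tail current of the secondary pulse compared with the same well before compound.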

human ether-à-go-go-related gene (hERG) potassium channel, sequence (Q12809 whole entry, looked up): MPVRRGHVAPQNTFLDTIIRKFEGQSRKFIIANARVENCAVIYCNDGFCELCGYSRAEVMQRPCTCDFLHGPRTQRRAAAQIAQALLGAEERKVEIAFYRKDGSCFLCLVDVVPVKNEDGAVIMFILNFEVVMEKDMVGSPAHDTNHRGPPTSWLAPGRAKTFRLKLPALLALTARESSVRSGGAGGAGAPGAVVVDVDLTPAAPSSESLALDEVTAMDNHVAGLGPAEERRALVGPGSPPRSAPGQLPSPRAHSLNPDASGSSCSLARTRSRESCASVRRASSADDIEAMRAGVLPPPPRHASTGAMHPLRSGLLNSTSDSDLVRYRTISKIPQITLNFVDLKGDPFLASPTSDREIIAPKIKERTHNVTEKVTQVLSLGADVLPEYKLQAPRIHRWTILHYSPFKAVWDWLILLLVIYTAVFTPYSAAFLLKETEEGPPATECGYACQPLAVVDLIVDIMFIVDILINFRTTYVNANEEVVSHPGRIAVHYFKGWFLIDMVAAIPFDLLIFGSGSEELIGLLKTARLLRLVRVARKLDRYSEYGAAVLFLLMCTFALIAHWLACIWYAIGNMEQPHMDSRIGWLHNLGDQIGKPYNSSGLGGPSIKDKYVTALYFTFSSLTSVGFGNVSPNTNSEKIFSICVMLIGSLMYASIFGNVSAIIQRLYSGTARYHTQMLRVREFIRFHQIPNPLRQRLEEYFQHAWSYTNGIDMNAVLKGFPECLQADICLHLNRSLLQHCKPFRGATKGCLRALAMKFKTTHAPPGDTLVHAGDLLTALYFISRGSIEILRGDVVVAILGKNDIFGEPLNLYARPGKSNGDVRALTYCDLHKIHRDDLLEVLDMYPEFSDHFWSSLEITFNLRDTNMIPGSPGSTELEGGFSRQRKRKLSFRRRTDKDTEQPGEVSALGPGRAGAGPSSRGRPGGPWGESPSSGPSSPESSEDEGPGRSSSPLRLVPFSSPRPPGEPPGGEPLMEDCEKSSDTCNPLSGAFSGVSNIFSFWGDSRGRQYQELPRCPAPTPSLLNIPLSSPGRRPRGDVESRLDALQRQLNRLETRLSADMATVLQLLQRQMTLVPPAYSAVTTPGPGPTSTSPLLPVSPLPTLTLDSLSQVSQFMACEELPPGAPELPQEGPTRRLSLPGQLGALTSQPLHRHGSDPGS

The assay concerns the target human ether-à-go-go-related gene (hERG) potassium channel (human, UniProt Q12809). The assay is described as follows: primary screen, population patch clamp on CHO cells stably expressing hERG; higher = less effect of the substance.
Turning to `Cc1c(C(=O)NCC(C)C)sc2nc(-c3ccc(F)cc3)cn12`, the “hERG current change (%, negative = inhibition) at 10uM” value was -5.46%. The result for `Cc1ccc2c(c1)N(C(=O)CCC(=O)NC1CCCCCC1)CC(C)O2` (stereo not shown) reads -18.5%; that for `Nc1nc(CSc2ncn[nH]2)nc(Nc2ccc(F)cc2)n1`, 6.74%; that for `O=C(C1=C[C@H](c2ccc3c(c2)OCO3)C[C@H](OCc2ccc(CO)cc2)O1)N1CCN(Cc2ccc3c(c2)OCO3)CC1`, -17.2%. The result for `C=CCn1c(SCC(=O)N(C)C2CCS(=O)(=O)C2)nnc1-c1ccccc1` (stereo not shown) reads 16.8%. The result for `Cc1ccc(S(=O)(=O)C2(C(=O)N3CCN(c4cc(C)ccc4C)CC3)CC2)cc1` reads -15.2%. Regarding `CCOC(=O)CC(C)(C)/C(C)=N/Nc1ccc([N+](=O)[O-])cc1[N+](=O)[O-]`, the “hERG current change (%, negative = inhibition) at 10uM” value turned out to be -24.5%. The result for `CC(=O)N1N=C(c2cccnc2)OC1c1ccc(C(C)C)cc1` (stereo not shown) reads -30.1%.

Take `CCCCCc1cc(=O)oc2c(C(CCN3CCCC3)c3cc(OC)c(OC)c(OC)c3)c(OC)cc(OC)c12` (stereo not shown): the “hERG current change (%, negative = inhibition) at 10uM” value was -65.6%. Regarding `Cc1cc(C)n(C(=O)Cn2nc(C)c(Br)c2C)n1`, the “hERG current change (%, negative = inhibition) at 10uM” value was found to be 14%.

Consider `O=C(CSCc1ccccc1)N=Nc1c(O)[nH]c2ccccc12`, for which the “hERG current change (%, negative = inhibition) at 10uM” value is -19.1%. For `CCN1CCCC1CNC(=O)c1csc2c1CCCC2` (stereo not shown), the “hERG current change (%, negative = inhibition) at 10uM” value is recorded as -38.9%. As to `COc1ccc2cc3cc(C(=O)NCCN4CCN(c5ccccc5F)CC4)oc3nc2c1`, the “hERG current change (%, negative = inhibition) at 10uM” value is -15.8%. `CC1CC(C)CN(CC(=O)NC(c2ccccc2)c2ccccc2)C1.O=C(O)C(=O)O` (stereo not shown): the “hERG current change (%, negative = inhibition) at 10uM” value is on record as -68.4%. The result for `CCN1CCSc2ccc(C(=O)NCc3ccccc3F)cc21` reads -20.8%.

`O=C(Nc1nc2n(n1)C(c1ccccc1)CC(c1ccc(Cl)cc1)N2)c1ccco1` (stereo not shown): the “hERG current change (%, negative = inhibition) at 10uM” value was -53.1%. Take `Cc1cc(C)nc(NS(=O)(=O)c2ccc(N/C=C/C(=O)c3ccc(Cl)c(Cl)c3)cc2)n1`: the “hERG current change (%, negative = inhibition) at 10uM” value was 25.6%. The result for `COc1ccc(NC(=S)N2CCC(c3nc4ccc(Cl)cc4[nH]3)CC2)c(OC)c1` reads -42.6%; that for `CCN(CC)C(CNC(=O)CSc1nnnn1-c1ccc(C)c(C)c1)c1ccco1` (stereo not shown), -54.5%; that for `O=C(O)C1CCCN(S(=O)(=O)c2cccc3cccnc23)C1` (stereo not shown), 10.9%. The result for `C=CCOc1cccc(C2C(C(=O)c3ccc(C)o3)=C(O)C(=O)N2c2nccs2)c1` (stereo not shown) reads 7.99%; that for `Cc1nnsc1C(=O)NNc1ccc(C(C)(C)C)cc1`, 14.1%.
